Assay results as given in PubChem BioAssay AID779 (Sanford-Burnham Center for Chemical Genomics, 2007).
A number with no mark means an inactive call. No rule for the calls is given here.

Assay: PLAP enzyme activity inhibition – biochemical, colorimetric, counter-screen, dose response (AID 779)
Conditions: colorimetric OD read-out

| SMILES | IC50 [µM] |
| --- | --- |
| CCOC(=O)N1CCN(C(=O)CSc2nnc(-c3c[nH]c4ccccc34)n2CCOC)CC1 | > 50 |
| CCn1c(O)c(/C=N/N=C/c2ccccc2)c2ccc(C3=NNC(=O)CC3)cc21 | > 50 |
| CCN(CCO)c1nc(SC)nc2c1sc1nc(-c3ccco3)c3c(c12)CCC3 | > 50 |
| CN(C)c1ccc(/C=C/C(=O)c2cccc(Br)c2)cc1 | > 50 |
| CCOC(=O)c1c(C)oc2c1c(C(c1cccnc1)N1CCOCC1)c(O)c1ccccc12 (configuration not stated) | > 50 |
| CCc1cccc2c(C(=O)CSc3nnc(-c4ccoc4C)n3C)c[nH]c12 | > 50 |
| CCSc1nnc(-c2sc3nnc(-c4ccccc4)c(-c4ccccc4)c3c2N)o1 | > 50 |
| Brc1ccc(-c2nnc(-c3cccc(Br)c3)o2)cc1 | > 50 |
| Clc1ccccc1CSc1nnc(-c2ccco2)c(-c2ccco2)n1 | > 50 |
| COc1cc(NC(=O)c2ccc(COCC(F)(F)F)cc2)cc(OC)c1OC | > 50 |
| O=[N+]([O-])/C=C/c1cn(Cc2ccccc2)c2ccccc12 | > 50 |
| CCCCn1nc(-c2ccccc2)c2nc3ccccc3nc21 | > 50 |
| COc1cccc(C2(CSc3nnc(-c4cc(OC)c(OC)c(OC)c4)o3)OCCO2)c1 | > 50 |
| CCCCN(CCCC)C1=Nc2ccccc2N/C1=C(/C#N)C(=O)OCC | > 50 |
| CCOC(=O)C(C(=O)OCC)c1cc(Br)c2noc3c2c1C(=O)c1ccccc1-3 | > 50 |
| O=C(/C=C/c1ccccc1)c1cc(Br)ccc(=O)c1O | > 50 |
| O=C1/C(=C\c2ccco2)SC(=S)N1Cc1ccccc1 | > 50 |
